In all, about 86,000 compounds went through this assay and about 920 (1.1%) were called active. This is one part of a sample in which actives are shown more often than they occur. A number with no mark means an inactive call.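 How the source made its calls: active means viability at or below 30%; inactive means viability above 30%.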
Assay: inhibitors of HUVEC proliferation, primary screen, cell-based, 384-well (AID 648);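 further: 100% = median luminescence of DMSO-only cell control wells on each plate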
Details: CellTiter-Glo luminescence, 72 h, hits give low values, screened at 10 µM (by protocol)

Structure (SMILES)	viability
Cc1cccc(N2C(=O)c3cccnc3C2=O)c1	95.8%
CCn1c(COc2ccc(OC)cc2)nnc1SCC(=O)Nc1cc(OC)ccc1OC	98%
Cc1cccc(Nc2ccccc2C(=O)NCc2ccco2)c1C	63.9%
CCCCCCNC(=O)CSc1nccn1Cc1ccccc1	80.6%
COCCNc1nc(-n2nc(C)cc2C)nc2sc3c(c12)CCCC3	78%
O=C(CCN1c2ccccc2Sc2ccccc21)Nc1ccccc1	84.5%
Fc1ccccc1/C=C1\CCCC2=C1Nc1ncnn1C2c1ccccc1F (stereo not drawn)	13% (active)
CC(C)(C)c1cc(=O)n2c(nc3ccccc32)[nH]1	103%
CC(C)NS(=O)(=O)c1ccc(NC(=O)C2CCCCC2)cc1	106%
Fc1ccc(-n2c(Cc3ccccc3)nnc2SCc2nc(-c3ccc(Cl)cc3)no2)cc1	76.6%
Cc1cc(N2CCN(S(=O)(=O)c3ccc(C)c(C)c3)CC2)c2ccccc2n1	81.6%
COc1cccc2c1OCC1COc3c(c(=O)n(C)c(=O)n3C)C21 (stereo not drawn)	104%
Cc1cccc(NC(=O)N(Cc2cc3cc(C)cc(C)c3[nH]c2=O)CC2COCCO2)c1 (stereo not drawn)	77.6%
CCN(CC)CCn1c2ccc(Cl)cc2c2nc(C)sc21	87.5%
Cc1cc(Br)ccc1NC(=O)C1CCCO1 (stereo not drawn)	90.3%
COCc1[nH][nH]c(=O)c1C=Nc1ccc(F)cc1F	86.9%
COC(=O)C1C(=O)NCC1c1ccc(OC)cc1 (stereo not drawn)	93.7%
CCN(CC)C(=O)CSc1ncnc2c1cnn2-c1ccccc1	123%
COc1ccc(NC(=O)/C(Cl)=C(/Cl)S(=O)Cc2ccc(C)cc2)cn1 (stereo not drawn)	1.52% (active)
O=C(C(NS(=O)(=O)c1cccc2nsnc12)c1ccccc1)N1CCN(c2ccccc2)CC1 (stereo not drawn)	101%
Oc1ccc2ccc3cccc[n+]3c2c1	97.5%
CCCN(Cc1cc2cccc(C)c2[nH]c1=O)S(C)(=O)=O	95.8%
O=C(Nc1cccc(NC(=O)c2ccco2)c1)c1cnccn1	83.6%
CC(C)NC(=O)C(=O)NCCN1CCN(S(=O)(=O)c2ccc(Cl)cc2)CC1	114%
C/C(=N\NC(=O)c1nc(C)cc(C)n1)c1ccccc1	93.6%

Structure (SMILES)	viability
Cc1nc2nc(COc3ccccc3)[nH]n2c(=O)c1C	88.1%
COc1ccccc1N1CCN(C(=O)CN(Cc2ccc(Cl)cc2)S(C)(=O)=O)CC1	109%
CCOC(=O)c1nnn(-c2nonc2-n2cccc2)c1CN1CCC(C(=O)OCC)CC1	92.5%
CCn1c(SCC(=O)Nc2ccc(S(=O)(=O)Nc3onc(C)c3C)cc2)nnc1-c1ccccc1	89.5%
CCNS(=O)(=O)c1ccc(NC(=O)Nc2cccc(C(F)(F)F)c2)cc1	29.7% (active)
O=[n+]1c2c(n([O-])c3cc(Br)ccc31)CCC2	94.2%
CCOC(=O)c1sc(NC(=O)CSc2nc(C)cc(C(F)(F)F)n2)c(C#N)c1C	88.5%
O=C(Nc1ccc2oc(-c3ccc4ccccc4c3)nc2c1)c1cccs1	22% (active)
CCn1nc(C)c(NC(=O)/C=C/c2ccc(OC)c(COc3ccc(Br)cc3)c2)c1C	10.6% (active)
OC(CN=c1sc2ccccc2n1CC(O)COc1ccccc1)COc1ccccc1 (stereo not drawn)	28.9% (active)
O=C1CCCCC(=O)c2ccccc2N1	98.7%
CCN(CC)CCCNC(=O)CCc1ccccc1	103%
CCN1CCN(C(c2cccnc2)c2cc(Cl)c3cccnc3c2O)CC1 (stereo not drawn)	74.6%
COc1cccc(NC(=O)CN(C)S(=O)(=O)c2ccc(C)cc2)c1	97.5%
COC(=O)C(C(=O)Nc1cccc(C)n1)C1CCCCCC1 (stereo not drawn)	88.7%
CCOc1ccc(Nc2oc(Cc3ccccc3)nc2C#N)cc1	104%
COC(=O)c1ccc(CSc2nnc(NC(C)C)s2)cc1	96.9%
Cc1nc(-c2ccc(NC(=O)c3cccs3)cc2)cs1	89.5%
C=CCn1c(N)c(S(=O)(=O)c2cccs2)c2nc3ccccc3nc21	107%
CCNC(=O)NC(=O)C(C)OC(=O)c1cc(S(=O)(=O)N2CCCCCC2)ccc1OC (stereo not drawn)	79.6%
CC(C)c1ccc(-c2noc(C3CCCN(S(C)(=O)=O)C3)n2)cc1 (stereo not drawn)	82.4%
COc1ccc(-c2nnc(SCc3cccnc3)o2)cc1	104%
CN1CCN(CC(=O)Nc2sc3c(c2C#N)CCC(C(C)(C)C)C3)CC1 (stereo not drawn)	2.13% (active)
N/C(=N\OC(=O)Nc1ccc(Cl)c(Cl)c1)c1ncc(C(F)(F)F)cc1Cl	60.3%
Cc1ccc(CNC(=O)C2CCCN2C(=O)NCc2ccccc2)cc1 (stereo not drawn)	102%

Structure (SMILES)	viability
CC(C)(C)C(=O)Cn1c(NCCO)nc2ccccc21	95.1%
CCc1c(O)nc(SCC(=O)Nc2ccccc2)n(C(C)CC)c1=O (stereo not drawn)	96.5%
COc1ccc(/C=C/C(=O)Nc2c(C)nn(C)c2C)cc1COc1ccc(Br)cc1	46.5%
O=C(Cc1cccc2ccccc12)Nc1ccc2oc(-c3ccccc3)nc2c1	49.6%
c1ccc2c(c1)C(=NC1CCCCC1)NC2=NC1CCCCC1	26.7% (active)
COc1ccc(N2CCN(Cc3ccc(Br)s3)CC2)cc1	108%
O=c1c2ccccc2nc(N/N=C/c2ccccc2)n1O	101%
COC(=O)c1[nH]c2ccc(Br)cc2c1NC(=O)Oc1ccccc1	86.1%
CCCCOC(=O)Cn1c(=N)n(CCN(CC)CC)c2ccccc21	104%
Cc1nnc(SCC(=O)N2CCN(c3ccccc3)CC2)n1-c1ccccc1	93.5%
O=C(c1cccc(C(=O)N2CCN(c3ccc(F)cc3)CC2)c1)N1CCN(c2ccc(F)cc2)CC1	92.2%
CCC1(CC)Cc2ccccc2-c2nc3ccccc3c(=O)n21	102%
C=C(C)COc1ccc(-c2n[nH]c(C)c2-c2ccccc2)c(O)c1	54%
N#Cc1c(NC(=O)CSc2nc3ccccc3c(=O)n2Cc2ccco2)sc2c1CCCC2	58.5%
COc1ccc(-c2cc(C(F)(F)F)nc(S(C)(=O)=O)n2)cc1OC	13.2% (active)
COc1ccc(-c2cc(C(F)(F)F)nc(NCc3cccnc3)n2)cc1	88.9%
CCOC(=O)c1ccc(N2C(=O)CC(N(C)Cc3ccccc3)C2=O)cc1 (stereo not drawn)	92.5%
COC(=O)c1ccccc1NC(=O)Cc1ccccc1OC	91.1%
Cc1ccc(C)c(NC2=NCC(=O)N2c2ccc3c(c2)OCCO3)c1	103%
OCCNc1nc2ccccc2n1-c1ncnc2sc3c(c12)CCC3	4.2% (active)
Cc1nnc(SC(C)C(=O)Nc2ccc(S(=O)(=O)NC3CCCCC3)cc2)s1 (stereo not drawn)	104%
COc1nc(NC2CCCCC2)nc(N2CCCCCC2)n1	77.8%
CC(=O)c1cccc(NC(=O)Nc2ccc(C)cc2)c1	90%
CCC1(C)Cc2c(sc3[nH]c(=S)n(Cc4ccccc4)c(=O)c23)CO1 (stereo not drawn)	7% (active)
CC(=O)Oc1cc2c(C(=O)NCCN3CCOCC3)c(C)oc2c2ccccc12	4.78% (active)

Structure (SMILES)	viability
COc1ccc(-n2nnnc2SCc2nc(N)nc(N3CCOCC3)n2)cc1	96.3%
COc1cc(/C=C(\C#N)c2nc3c(s2)CC(C)CC3)ccc1O (stereo not drawn)	83.7%
COC(=O)c1ccccc1Oc1c(F)c(F)nc(N2CCOCC2)c1F	95.4%
O=S(=O)(NCC1OCCc2ccccc21)c1ccccc1 (stereo not drawn)	104%
CCOC(=O)c1cnc(SCC(=O)Nc2cccc(OC)c2)nc1N	93.3%
O=C(O)CSCC(=O)Nc1cccc(C(F)(F)F)c1	89.5%
c1ccc(-c2nc(NCc3ccco3)c3ccccc3n2)cc1	85.5%
COC(=O)c1c(C)c(C)nc(N)c1C#N	104%
CCOc1ccc(S(=O)(=O)Nc2ccc(S(=O)(=O)Nc3cc(OC)ccc3OC)cc2)cc1	95.7%
CN(Cc1ccccc1)C(=O)COc1ccccc1	98.7%
COc1cccc(-c2nnc(NC(=O)c3ccc(S(=O)(=O)N(CC(C)C)CC(C)C)cc3)o2)c1	23.6% (active)
Cc1nc(Nc2ccc3c(c2)OCCO3)c2nnn(Cc3ccccc3Cl)c2n1	29.5% (active)
Cc1sc2nc(SCC(N)=O)n(C)c(=O)c2c1C	98.6%
CCCCc1nnc(NC(=O)CS(=O)(=O)Cc2ccccc2)s1	107%
CC(C)Cc1nc(N2CCOCC2)c(C#N)c2c1CCC2	103%
OC(COc1ccccc1)Cn1cc(Br)cn1 (stereo not drawn)	99.8%
N#CCSc1nc2ccc(N3CCOCC3)cc2c(=O)n1CCc1ccccc1	90.5%
Cc1ccccc1N1CCN(CCCOc2ccc3c(C)cc(=O)oc3c2)CC1	25.2% (active)
Cc1nc(SCC(=O)Nc2cc(C)on2)c2c3c(sc2n1)CCCC3	75.7%
O=C(CSCc1c(F)cccc1Cl)NCC1CCCO1 (stereo not drawn)	101%
CC(Oc1ccc(Cl)cc1)c1ccnn1S(C)(=O)=O (stereo not drawn)	73.7%
COc1cc2c(cc1OC)C(C(C)C)=NC(C)(C)C2	90.5%
COc1ccc(Nc2ncc(C(=O)N3CCN(c4ccccc4OC)CC3)c3ccccc23)cc1	62.2%

From PubChem BioAssay AID648 (SRMLSC, 2007)
